± gives the standard deviation of the averaged measurements.

Experiment [1] relates to MDA-MB-231. The experiment in a line: cell viability relative to vehicle unstimulated control (fraction); higher = more viable cells. Particulars: pre-treatment time: 18 h then 24 h IFNg/TNF.
Experiment [2] relates to MDA-MB-231. The experiment can be described thus: kynurenine production, fold change vs DMSO IFNg/TNF control; higher = more kynurenine produced (less inhibition). Particulars: pre-treatment time: 18 h then 24 h IFNg/TNF. The gist of the method: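 MDA-MB-231 cells (7 × 10^4/well, 96-well plates, seeded 24 h earlier) were pre-treated 18 h with each natural product in 0.1% DMSO, then stimulated 24 h with IFNγ (1 U/ml) and TNF (6.25 ng/ml) at 37°C. Supernatant kynurenine was read at 492 nm after trichloroacetic acid and p-dimethylaminobenzaldehyde treatment, against 0–100 μM standards. Kynurenine production is the fold change over cytokine-stimulated vehicle wells on the same plate, averaged over duplicate plates in the first screening round.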
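Throughout, for cell viability relative to vehicle unstimulated control: viability of the cells left after supernatant collection, read with Deep Blue dye added for 4 h, as absorbance at 570 nm minus 600 nm.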

On to `CC1(C)CC[C@]2(C(=O)O)CC[C@]3(C)C(=CC[C@@H]4[C@@]5(C)C[C@@H](O)[C@H](O)C(C)(C)[C@@H]5CC[C@]43C)[C@@H]2C1` [Maslinic acid] (compound dose: 10 uM), for which, in the experiment with MDA-MB-231 [1], the cell viability was determined as 0.962 ± 0.032. Moreover, in the experiment with MDA-MB-231 [2], the kynurenine production came out at 0.876 ± 0.12.
Turning to `O=C(O)c1cccnc1` [Nicotinic acid] (compound dose: 10 uM), the cell viability in the experiment on MDA-MB-231 [1] is 0.917 ± 0.043. Also, in the experiment on MDA-MB-231 [2], the kynurenine production stood at 0.945 ± 0.13.
For `CC1(C)CC[C@]2(C(=O)O)CC[C@]3(C)C(=CC[C@@H]4[C@@]5(C)CC[C@H](O)C(C)(C)[C@@H]5CC[C@]43C)[C@@H]2C1` [Oleanolic Acid] (compound dose: 10 uM), in that order: 0.984 ± 0.035 and 0.778 ± 0.07.
The corresponding values for `CC(C)C1=CC2=CC[C@@H]3[C@](C)(CCC[C@@]3(C)C(=O)O)[C@H]2CC1` [Abietic acid] (compound dose: 10 uM) are 1.08 ± 0.025 and 0.803 ± 0.22.
As for `CC(C)=CCC[C@@H](C)CCO` [(R)-Citronellol] (compound dose: 10 uM), the cell viability in the experiment with MDA-MB-231 [1] amounted to 1.029 ± 0.0012. Besides, the kynurenine production with MDA-MB-231 [2] came to 0.824 ± 0.11.
The corresponding values for `CC1(C)CC[C@]2(C(=O)O[C@@H]3O[C@H](CO)[C@@H](O)[C@H](O)[C@H]3O)CC[C@]3(C)C(=CC[C@@H]4[C@@]5(C)CC[C@H](O[C@@H]6O[C@H](C(=O)O)[C@@H](O)[C@H](O)[C@H]6O[C@@H]6O[C@H](CO)[C@@H](O)[C@H](O)[C@H]6O)C(C)(C)[C@@H]5CC[C@]43C)[C@@H]2C1` [Ginsenoside Ro] (compound dose: 10 uM) are 0.928 ± 0.091 and 1.05 ± 0.091.
As for `C[C@@]12C[C@H](c3ccoc3)O[C@@]13C[C@H](OC3=O)[C@H]1[C@H]2C[C@@H]2C[C@H]1C(=O)O2` [Diosbulbin B] (compound dose: 10 uM), the cell viability with MDA-MB-231 [1] worked out at 0.78 ± 0.24. The kynurenine production with MDA-MB-231 [2] was determined as 0.779 ± 0.13.
As for `CC1=CC[C@@H](C(C)(C)O)CC1` [(-)-α-Terpineol] (compound dose: 10 uM), in the experiment on MDA-MB-231 [1], the cell viability came out at 1.07 ± 0.061. In addition, the kynurenine production with MDA-MB-231 [2] was 0.84 ± 0.24.
`COC(=O)C1=CC[C@@]23CC[C@@H]([C@@](C)(/C=C/C=C(\C)C(=O)O)OC2=O)[C@@]3(OC(C)=O)CC1` [Pseudolaric Acid B] (compound dose: 10 uM): the cell viability in the experiment with MDA-MB-231 [1] was 0.898 ± 0.035. The kynurenine production in the experiment on MDA-MB-231 [2] was determined as 0.62 ± 0.24.
As to `C[C@H]1O[C@@H](O[C@H]2[C@@H](O)C[C@H](O[C@H]3[C@@H](O)C[C@H](O[C@H]4CC[C@@]5(C)[C@H](CC[C@@H]6[C@@H]5C[C@@H](O)[C@]5(C)[C@@H](C7=CC(=O)OC7)CC[C@]65O)C4)O[C@@H]3C)O[C@@H]2C)C[C@H](O)[C@@H]1O` [Digoxin] (compound dose: 10 uM), the cell viability in the experiment with MDA-MB-231 [1] was 0.543 ± 0.066. In addition, the kynurenine production in the experiment on MDA-MB-231 [2] is 0.103 ± 0.071.
Consider `CC1(C)CCC2(CO)C(=C3C=CC4C5(C)CCC(OC6OC(COC7OC(CO)C(O)C(O)C7O)C(OC7OC(CO)C(O)C(O)C7O)C(O)C6O)CC5C(C)(CO)CC4(C)C3(C)CC2O)C1` (stereo not given) [Clinodiside A] (compound dose: 10 uM), for which, in the experiment on MDA-MB-231 [1], the cell viability was 0.918 ± 0.029. Further, in the experiment on MDA-MB-231 [2], the kynurenine production was 1.03 ± 0.2.
The corresponding values for `CC(C)=CCC[C@](C)(O[C@@H]1O[C@H](CO[C@@H]2O[C@H](CO)[C@@H](O)[C@H](O)[C@H]2O)[C@@H](O)[C@H](O)[C@H]1O)[C@H]1CC[C@]2(C)[C@@H]1[C@H](O)C[C@@H]1[C@@]3(C)CC[C@H](O[C@@H]4O[C@H](CO)[C@@H](O)[C@H](O)[C@H]4O[C@@H]4O[C@H](CO)[C@@H](O)[C@H](O)[C@H]4O)C(C)(C)[C@@H]3CC[C@]12C` [Ginsenoside Rb1] (compound dose: 10 uM) are 1.02 and 1.08 ± 0.11.
As for `CC(C)(O)[C@H]1CC[C@@](C)([C@H]2[C@@H](O)C[C@@]3(C)[C@@H]4C[C@H](O)[C@H]5C(C)(C)[C@@H](O)CC[C@@]56C[C@@]46CC[C@]23C)O1` [Cyclogalegenin] (compound dose: 10 uM), in the experiment on MDA-MB-231 [1], the cell viability is 0.999 ± 0.043. Moreover, the kynurenine production in the experiment on MDA-MB-231 [2] is 0.854 ± 0.064.
For `COc1cc2ccc(=O)oc2cc1O[C@@H]1O[C@H](CO)[C@@H](O)[C@H](O)[C@H]1O` [Scopolin] (compound dose: 10 uM), in that order: 1.015 ± 0.0034 and 1.22 ± 0.16.
In the case of `CC(C)=C[C@H]1C[C@](C)(O)[C@H]2[C@H]3CC[C@@H]4[C@@]5(C)CC[C@H](O[C@@H]6O[C@H](CO)[C@@H](O)[C@H](O[C@@H]7O[C@H](CO)[C@@H](O)[C@H](O)[C@H]7O)[C@H]6O[C@@H]6O[C@@H](CO)[C@H](O)[C@H]6O)C(C)(C)[C@@H]5CC[C@@]4(C)[C@@]34CO[C@@]2(C4)O1` [Bacoside A3] (compound dose: 10 uM), the cell viability with MDA-MB-231 [1] worked out at 0.944 ± 0.034. The kynurenine production in the experiment with MDA-MB-231 [2] stood at 0.672 ± 0.11.

The values above are taken from the supplement of paper PMC13094657.
